Laboratory results published in PubChem BioAssay AID1645879 (National Center for Advancing Translational Sciences (NCATS), 2021).
Inconclusive results are not listed. Entries that show only a call come without a potency. Activity calls are given as the source filed them. The call rests on the fitted dose curve; in most records, active means well fitted inhibition curve with a large enough effect; inconclusive means small, poorly fitted or top-dose-only effect; inactive means no such curve, though single readings can be large or run the other way.

Experiment: Counterscreen qHTS assay for inhibitors of N-terminal methyltransferase 1 (NTMT1): SPKRIA Counterscreen Assay
Settings: biochemical qHTS; series mostly up to 99.2 µM
Excerpt: Assay Submitter (PI): Rong Huang Ph.D,
Purdue University, West Lafayette, IN 47907
The N-terminal methytransferase 1 is the first methyltransferase that methylates protein alpha-N-amines and plays an important role in regulating cell mitosis, chromatin interactions and DNA repair. It is observed to be over-expressed in various cancer patient tissues like malignant melanoma and colorectal cancer tissues. Knockdown of NTMT1 in cancer cells causes cell mitotic defects and enhances sensitivity to DNA damaging chemotherapeutics. […] These critical cellular processes in which NTMT1 is implicated, coupled with emerging links to cellular dysfunction, strengthen the inference that NTMT1 is a compelling novel anticancer target. Progress have been made in understanding the molecular properties of NTMT1 and the biological consequences of protein alpha-N-terminal methylation, but there are no specific small molecule probes available for NTMT1 to fully characterize its MTase activity. To address this unmet need, a panel of assay is created and established to enable quantitative high-throughput screening (qHTS) for novel, potent, and selective small molecule NTMT1 inhibitors. Two orthogonal qHTS that use different reagents (ThioGlo vs. MTaseGlo) are developed for primary robotic screening against the NCATS chemical library of more than 400,000 small molecules. Identified inhibitors are reacquired, validated, and further characterized.
MTaseGlo Assay is a luminescence screen that measure the activity of methyltransferases based on the reaction product S-adenosyl homocysteine (SAH). The substrate SAM is converted to SAH upon enzyme activation. MTase-Glo reagent and detection solution convert SAH to ATP and measure the light from the luciferase reaction. Nicotinamide N-methyltransferase (NNMT) is a cystolic enzyme that catalyzes the transfer of a methyl group from the co-factor SAM onto the substrate, nicotinamide (NA) to form 1-methyl-nicotinamide (MNA) and SAH. NNMT MTaseGlo assay is used as a counterscreen to evaluate selectivity of identified inhibitors.
SPKRIA and Ac-RCC-10 control is provided by the Huang laboratory.
PROTOCOL TABLE; SEQUENCE No. (e.g., 1, 2, 3, etc.); […] (e.g., Cells, Incubation, Reagent, etc.); VALUE; DESCRIPTION
1; Reagent; 3 uL; dispense assay buffer.
2; Compound; 23 nL; pin compounds and control into the assay plate.
3; Time; 15 min; room temperature incubation.
4; Reagent; 1 uL; dispensed [4x] substrate or buffer.
5; Time; 30 min; incubate at room temperature.
6; Reagent; 1 uL; dispense MTase-Glo Reagent (R).
7; Time; 30 min; incubate at room temperature.
8; Reagent; 5 uL; dispense [1x] MTase-Glo Detection Solution to allow for ADP to be converted to ATP.
9; Centrifugation; 1,000 RPMs; assay plates were centrifuged.
10; Incubation; 30 min; room temperature.
11; Detection; Luminescence; ViewLux plate reader (clear filter, 10 second exposure).
NOTES (numbers refer to Sequence numbers above; values are from representative experiments)
1; Dispense the assay buffer into Greiner 1536-well black / solid bottom assay plate (Greiner Bio One, Monroe, NC).
2; Pin control inhibitor Ac-RCC1-10 at a final concentration range of 234 nM to 143 uM using a Wako Pin Tool (Wako Automation USA) equipped with a 1536-slotted pin array (Wako Automation, Richmond, VA). Pin compound library into the assay plates (columns 5 - 48) at a final concentration range of 97 nM to 250 uM.
3; Incubate the assay plates at room temperature.
4; Dispense 1 uL of substrate SPKRIA solution (final concentration 1 uM) or 1 uL buffer was added to the wells bringing the final assay volume to 4uL. The assay plate was covered with metal lids.
5; Incubate the assay plate at room temperature.
6; Dispense 1 uL of 5x MTase-Glo Reagent in the assay plate.
7; Incubate at room temperature to allow for SAH to be converted to ADP
8; Dispense 5 uL of 5x MTase-Glo Detection Solution in the assay plate to allow for ADP to be converted to ATP.
9; Assay plates were centrifuged for 15 seconds.
[…]

| Structure (SMILES) | Potency |
| --- | --- |
| Cc1cc2c(s1)c1cnn(Cc3ccc(C)c(F)c3)c(=O)c1n2C | inactive |
| Oc1ccc(Cl)cc1Nc1nc2ccccc2n2cnnc12 | inactive |
| COc1cc(C)c(/C=C/C(C)=C/C=C/C(C)=C/C(=O)O)c(C)c1C | inactive |
| COc1ccc2[nH]c(S(=O)Cc3ncc(C)c(OC)c3C)nc2n1 (stereo not given) | inactive |
| CC(=O)Nc1sc2c(c1-c1nc3ccccc3s1)CNC2 | inactive |
| Oc1cccc(Nc2nc(-c3ccccc3)nc3ccccc23)c1 | 20 µM (active) |
| CN1CCCN=C1/C=C/c1cccs1 | inactive |
| C[C@]12CC[C@@H]3c4ccc(O)cc4CC[C@H]3[C@@H]1C[C@@H](O)[C@@H]2O | inactive |
| Cc1ccc2nc(-c3ccc(O)cc3)c(Nc3ccc(Cl)cc3)n2c1 | inactive |
| Cc1ccnc(NC(=S)N2CCNCC2)c1 | inactive |
| CC(=O)C1CCC2C3CCC4=CC(=O)CCC4(C)C3CCC12C (stereo not given) | inactive |
| O=C(Nc1onc2c1CCCC2)c1ccccc1 | inactive |
| Cc1cccc(C(=O)Nc2sc3c(c2C(=O)O)CCCC3)c1 | 50.1 µM (active) |
| CCc1cc(C(N)=S)ccn1 | inactive |
| O=C(O)c1cccc(-c2noc(-c3ccccc3F)n2)c1 | inactive |
| CC[C@H](c1ccc(O)cc1)[C@@H](CC)c1ccc(O)cc1 | inactive |
| O=C(O)c1ccc(-c2noc(-c3cccc(Cl)c3)n2)cc1 | inactive |
| C[C@]12CCC3=C4CCC(=O)C=C4CC[C@H]3[C@@H]1CC[C@@]2(O)CC#N | inactive |
| Nc1nc2c(s1)C(c1ccccc1Cl)CC(=O)N2 (stereo not given) | inactive |
| O=c1[nH]cnc2nc[nH]c12 | inactive |

| Structure (SMILES) | Potency |
| --- | --- |
| O=c1c(-c2ccc(O)cc2)coc2cc(O)ccc12 | inactive |
| Cc1cccc(-n2cnc3cc(C(=O)NC4CCCC4)ccc32)c1 | 44.7 µM (active) |
| C1CCC(C(CC2CCCCN2)C2CCCCC2)CC1 (stereo not given) | inactive |
| CCCn1c(/C=C/c2ccccc2)nc2ccccc21 | inactive |
| OCc1cccc(-c2noc(-c3ccccc3F)n2)c1 | inactive |
| CC(C)c1ccc(Nc2ncnc3c2nc2n3CCCC2)cc1 | 50.1 µM (active) |
| NC(=O)C1CCN(c2nc(-c3cccc4ccccc34)cs2)CC1 | inactive |
| COc1cc2ncnc(Nc3cccc(Cl)c3)c2cc1OC | 22.4 µM (active) |
| O=C(c1ccc(/C=C/c2n[nH]c3ccccc23)cc1)N1CCNCC1 | inactive |
| O=C(Nc1nc2c(s1)CCCC2)c1ccccc1F | 39.8 µM (active) |
| Cc1nc(C)c(-c2ccc3ncnc(NCc4ncc[nH]4)c3c2)s1 | 44.7 µM (active) |
| COc1cc(/C=C\c2ccc(O)cc2)cc(OC)c1 | inactive |
| CCCNC(=O)CSc1c(CCC)cnc2c1c(=O)n(C)c(=O)n2C | inactive |
| Cc1cc2c(s1)c1cnn(Cc3cccc(C)c3F)c(=O)c1n2C | inactive |
| Clc1ccc2ncc(-c3cccc(NC4CCNC4)n3)n2c1 (stereo not given) | inactive |
| CN(C)C(=O)c1ccc(-c2cc[nH]c(=O)c2N)cc1 | inactive |
| COCCCNC(=O)CSc1c2c(nc3ccc(Cl)cc13)CCCC2 | inactive |
| Cc1cc(C)n2c(Nc3c(C)cccc3C)c(-c3ccsc3)nc2n1 | inactive |
| O=c1cc(-c2ccccc2)oc2ccccc12 | 112 µM (active) |
| Cc1cc(C)nc(NC(=S)N2CCN(c3ccncc3)CC2)c1 | inactive |
